46 molecules from PubChem BioAssay AID624354 (Sanford-Burnham Center for Chemical Genomics, 2012) can be followed below.

The campaign covered roughly 360,000 compounds. About 3,800 (1.1%) were called active.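 Rule for the calls: active = compounds causing at least 50% loss of cell viability in the single-dose screen, relative to plate controls; inactive = the rest.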 Many of the other results were omitted from the sample, so actives are more common in it than they were.

The assay is described as follows: TRAIL-exposed caspase-8 expressing cell killing – NB7+C8 cells, ATPlite luminescence, TRAIL sensitizer project, primary screen (AID 624354). The conditions noted are these: at 10 µM, hits give high values.
For the molecule `CCN1CCCC1CNC(=O)Cn1cnc2ccc(S(=O)(=O)N3CCC(C)CC3)cc2c1=O` (stereo unspecified), the inhibition (viability loss, TRAIL sensitization) is 3.92% (inactive). In the case of `COc1ccc2nc(Nc3nc(-c4cc5ccccc5oc4=O)cs3)sc2c1`, the inhibition (viability loss, TRAIL sensitization) was 69.2% (active). Then `Cc1ccccc1OCC(=O)NCC(=O)OCC(=O)c1ccc2ccccc2c1`, with -20.2% (inactive). Turning to `CN(c1ccc2nc3ccccc3c(=O)n2n1)C1CCCCC1`, the inhibition (viability loss, TRAIL sensitization) was 91.9% (active). For `O=C(Nc1nnc(Cc2ccc(Cl)cc2)s1)c1cccnc1`, the inhibition (viability loss, TRAIL sensitization) was 2.47% (inactive).

Consider `CC(C)Oc1ccc(/C=C(\NC(=O)/C=C/c2ccco2)C(=O)NCCc2nc3ccccc3[nH]2)cc1`, for which the inhibition (viability loss, TRAIL sensitization) is -11.3% (inactive). The same measure for `O=C(CN(C(=O)c1csnn1)c1cccc(F)c1)NCc1ccc(F)cc1`: -4.16% (inactive). The same measure for `Cc1ccc(CS(=O)(=O)c2ncc(Cl)c(C(=O)Nc3nnc(C)s3)n2)cc1`: 96.7% (active). Then `COc1ccc(-n2cnc3cc(NCc4ccco4)ccc32)cc1`, with 16.5% (inactive).

In the case of `O=C(CNC(=O)c1cc(=O)[nH]c2ccccc12)Nc1ccc(F)c(F)c1`, the inhibition (viability loss, TRAIL sensitization) is -6.89% (inactive). As to `Cc1nc(N2CCCC2C(=O)O)c2oc3ccccc3c2n1` (stereo unspecified), the inhibition (viability loss, TRAIL sensitization) was -12.2% (inactive). The same measure for `O=c1c(-c2ccc(Cl)cc2)[n+]([O-])c2ccccc2n1OCc1nc2ccccc2[nH]1`: -24.1% (inactive). Then `CC1(C(=O)NS(=O)(=O)Cc2cccc(Cl)c2)CCN1C(=O)Cc1ccc(Cl)cc1Cl` (stereo unspecified), with -0.832% (inactive); and `COc1ccc(S(=O)(=O)N2CCOCC2)cc1NC(=O)CC1CC2CCC1C2` (stereo unspecified), with -19.8% (inactive); and `C=CC(COCc1ccccc1)N(CC(=O)OC)S(=O)(=O)c1cc(Br)ccc1OC` (stereo unspecified), with 2.56% (inactive).

As to `Cc1sc2ncnc(N3CCC(C(=O)Nc4ccc(F)cc4Cl)CC3)c2c1C`, the inhibition (viability loss, TRAIL sensitization) is 13.1% (inactive). Then `Nc1ccccc1-c1nc2ccncc2[nH]1`, with 12.6% (inactive); and `CC1(C(=O)NCc2ccco2)Cc2c(-c3ccc4c(c3)OCO4)ccnc2O1` (stereo unspecified), with 14.9% (inactive).

With `CC(C)NC(=O)N1CCN(c2ccncc2S(=O)(=O)N2CCCCC2)CC1`, the inhibition (viability loss, TRAIL sensitization) is -3.19% (inactive).

For the molecule `O=C(NC1CCCCC1)c1ccc(CNc2c(N3CCOCC3)c(=O)c2=O)cc1`, the inhibition (viability loss, TRAIL sensitization) was -0.739% (inactive).

Regarding `O=C(Nc1cccc2cccnc12)c1ccc2sc([C@H]3C[C@H](O)[C@@H](CO)O3)nc2c1`, the inhibition (viability loss, TRAIL sensitization) was 7.21% (inactive).

Take `O=C(Nc1cccc(C(F)(F)F)c1)c1ccc(N2CCNCC2)c([N+](=O)[O-])c1`: the inhibition (viability loss, TRAIL sensitization) is 35.7% (inactive). Then `CCN(CC)CCN(C)C(c1ccnc2ccccc12)c1nnnn1-c1ccc2c(c1)OCCO2` (stereo unspecified), with -12.3% (inactive); and `CC(=C/c1ccccc1)/C=N/NC(=O)c1cc(C)oc1C`, with 54.5% (active). With `CC(=O)c1ccc(S(=O)(=O)NC2CC(=O)N(c3ccc4c(c3)OCCO4)C2)cc1` (stereo unspecified), the inhibition (viability loss, TRAIL sensitization) was 2.78% (inactive). Then `CC(C)CCNC(=O)c1ccc2c(Cl)c3c(nc2c1)CCC3`, with 63.8% (active); and `O=C(CN1C(=O)c2cccnc2Oc2ccc(Cl)cc21)Nc1ccc(F)cc1`, with 4.45% (inactive); and `Cc1ccc(S(=O)(=O)N2CCC3(CC2)OCCO3)c(C)c1`, with 1.61% (inactive). The same measure for `N/C(=N\OC(=O)CCC1CCCCC1)c1ccccn1`: -5.71% (inactive); for `COc1ccc(NS(=O)(=O)c2ccc(C)c(C(=O)N(C)Cc3ccc(OC)cc3OC)c2)cc1`: 17.8% (inactive); for `O=C1OCCN1C(=O)[C@H]1[C@H](c2ccc(Cl)cc2)C(c2cccc(Cl)c2)=NN1c1ccc(Br)cc1`: -0.36% (inactive). The same measure for `COC(=O)c1cc(S(=O)(=O)N2CCN(c3cc(C)ccc3C)CC2)c[nH]1`: -3.18% (inactive); for `O=c1c2c(nc3cc(-c4cccc(Cl)c4)[nH]n13)CCCC2`: 63.1% (active); for `CCN(CC)CCNC(=O)C1c2ccccc2C(=O)N(C)C1c1cn(C)c2ccccc12` (stereo unspecified): 14.1% (inactive).

Regarding `CC1CCN(C(=O)c2cccc(S(=O)(=O)N3CCCc4ccccc43)c2)CC1`, the inhibition (viability loss, TRAIL sensitization) was 9.56% (inactive). The same measure for `COc1ccc(C(C(=O)NC2CCCCC2)N(C(=O)CCl)c2ccccc2Cl)cc1` (stereo unspecified): 94.5% (active); for `COc1ccc(COC[C@H](CC(C)C)N2CCN(C(=O)c3cccc(C(F)(F)F)c3)CCC2=O)cc1`: -6.73% (inactive); for `COc1cc(C=O)ccc1Oc1nnnn1-c1ccccc1`: 9.4% (inactive). Then `CC(=O)N1Cc2cc(C(=O)NCc3cccc(F)c3)nc(-c3cccc(C4=CCCCC4)c3)c2[C@H]1CCO`, with 4.95% (inactive). Turning to `COc1ccc(Oc2c(Cl)cnn(-c3ccccc3)c2=O)cc1`, the inhibition (viability loss, TRAIL sensitization) is 89.7% (active). Then `CC1CN(C(=O)CCC(=O)NCCCN2CCC(Cc3ccccc3)CC2)c2cc(Cl)ccc2O1` (stereo unspecified), with 40.8% (inactive); and `COC(=O)[C@]12CCCCC=C1N(Cc1cccc3ccccc13)C(=O)[C@H](CC(=O)N1CCOCC1)C2`, with -17.8% (inactive); and `CCN1CCC2(CCN(Cc3cn[nH]c3-c3ccc(OC)c(F)c3)C2)C1` (stereo unspecified), with -3.56% (inactive).

`N#CCCN(C(=S)Nc1ccc(Cl)c(Cl)c1)C1CCCCC1`: the inhibition (viability loss, TRAIL sensitization) is -41.1% (inactive). Regarding `CCOc1cc(N2CCOCC2)c(OCC)cc1NC(=O)C1=NN(c2cccc(C)c2)C(=O)CC1`, the inhibition (viability loss, TRAIL sensitization) was 3.1% (inactive). The same measure for `COc1cc(/C=N/Nc2nn3cnnc3c3ccccc23)cc(OC)c1OC`: 69.3% (active).
